This is a sample that favours compounds with a hit; in the whole collection about 6.7% have one here.
GDH-TPI counter = inhibits GDH-TPI coupling enzymes, artifact for Mtb FBA screen; GDH-TPI coupled enzyme counterscreen, NADH absorbance; inhibition, % at 4.8 µM; 360,000 compounds, 1.2% hits; AID 588335; in the data active = inhibition above about 30%;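 note: 0% = DMSO wells and 100% = wells lacking the enzyme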
Anthrax LF inh2 = blocks Bacillus anthracis lethal factor protease; P15917; multiplex microsphere protease cleavage assay, LF; inhibition, % at 10 µM; 360,000 compounds, 0.12% hits; AID 588501; note: plate controls were buffer without enzyme for full effect and enzyme alone for no effect
Mtb FBA inh = inhibitors of M. tuberculosis fructose-bisphosphate aldolase | purified M. tuberculosis FBA, fluorescence read-out | AID 588726 | P9WQA3 | inhibition, % at 1 µM | 360,000 compounds, 2.3% hits; in the data active = inhibition above about 27%;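 note: 0% = vehicle and 100% = reference inhibitor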
Target sequence (P9WQA3 whole entry, looked up): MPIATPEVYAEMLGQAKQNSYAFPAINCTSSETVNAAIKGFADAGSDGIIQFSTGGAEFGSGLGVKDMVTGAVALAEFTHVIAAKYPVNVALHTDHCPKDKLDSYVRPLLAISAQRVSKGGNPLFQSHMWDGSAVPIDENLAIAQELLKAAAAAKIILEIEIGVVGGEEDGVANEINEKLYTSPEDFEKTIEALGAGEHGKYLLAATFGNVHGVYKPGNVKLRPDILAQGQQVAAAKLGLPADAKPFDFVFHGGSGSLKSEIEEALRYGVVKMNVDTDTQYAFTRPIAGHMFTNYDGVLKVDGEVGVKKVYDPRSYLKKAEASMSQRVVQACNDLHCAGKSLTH
BoNT-F LC inh = BoNT F light chain protease inhibition | Multiplex microsphere protease cleavage assay, flow cytometry | inhibition, % at 10 µM | 360,000 compounds, 0.22% hits; in the data active = inhibition above about 35%, passing the limit was not always enough; inconclusive = no clear call, values can overlap the other calls; note: plate controls were buffer without enzyme for full effect and enzyme alone for no effect
Bead autofluor = compound fluorescence in toxin protease inhibitor counterscreen | AID 624483 | 360,000 compounds, 3.1% hits | compound autofluorescence counterscreen, microsphere flow cytometry; hits give high values | fluorescence intensity (concentration not given with the values); in the data active = fluorescence intensity above about 16000; inconclusive = no clear call, values can overlap the other calls
BoNT-A LC inh2 = BoNT A light chain protease inhibition. multiplex microsphere protease substrate cleavage, flow cytometry. inhibition, % at 10 µM. 360,000 compounds, 0.17% hits. AID 588499; note: plate controls were buffer without enzyme for full effect and enzyme alone for no effect
* = called active by the depositor; ? = inconclusive; . = no result given; + = active, no number. Cut-off read from the data, not from the text of the source, unless noted: active = inhibition above about 30%; inconclusive = no clear call, values can overlap the other calls; inactive = below that.

SMILES	GDH-TPI counter	Anthrax LF inh2	Mtb FBA inh	BoNT-F LC inh	Bead autofluor	BoNT-A LC inh2
COc1ccc(C#Cc2c(-c3ccsc3)oc3ccc(N4CCOCC4)cc23)cc1	33*	-1	27	0	3898	1
CCCOc1cccc(-c2nn(-c3ccccc3)cc2/C=C(\C#N)C(=O)NCCCn2ccnc2)c1	10	1	-4	-9	3465	9
COc1ccc(CNCC(O)(c2ccc(Cl)cc2)c2ccc(Cl)cc2)cc1OC	9	-5	-4	-22	18261*	-6
Cc1sc2ncnc(N/N=C/c3ccccc3O)c2c1C	35*	2	0	-6	6911	2
Cc1ccc(S(=O)(=O)N(CC(=O)N2CCC(C)CC2)c2cccc(C)c2)cc1	10	-10	3	-2	20718*	1
Cc1cc(OCC(=O)O/N=C(\N)c2ccccc2)ccc1Cl	-5	2	0	1	2432	0
O=S(=O)(Cc1ccccc1)NCc1ccccn1	-8	3	-2	1	21025*	-1
S=c1[nH]nc(-c2ccc(Br)cc2)n1-c1ccc(Br)cc1	15	-11	0	?	2966	1
O=C(Cc1ccc(-n2c(=S)[nH]c3ccccc3c2=O)cc1)N1CCN(c2ccccc2)CC1	8	-6	1	-2	22575*	-1
COCCn1c(C)cc(/C=N/NC(=O)c2cccnc2)c1C	7	-6	-1	-2	5262	-1
O=C1CCC(C(=O)OC(C(=O)c2c[nH]c3ccccc23)c2ccccc2)=NN1 (stereo not drawn)	3	-2	-1	-3	2719	0
CCOc1cc(C(=O)OCC(=O)Nc2cc(C)on2)cc(OCC)c1OCC	3	3	1	-6	22120*	-5
COC(=O)NNC(=O)COc1ccc(Br)c(C)c1	0	2	-3	1	8226	0
CCOc1ccc(N2CC(C(=O)N3CCCC3)CC2=O)cc1 (stereo not drawn)	12	9	-3	-8	3512	-2
CCOC(=O)c1cc2c(=O)n3ccccc3nc2n(Cc2ccc(Cl)cc2)c1=N	5	2	20	-4	5669	1
Cc1cc(NC(=O)c2cc3n(n2)C(C(F)(F)F)CC(c2ccco2)N3)no1 (stereo not drawn)	3	3	-1	-4	6795	-1
COc1ccc(/C=N/Nc2cc(C)nc3ccc(OC)cc23)c(OC)c1	12	9	144*	-32	3260	12
Cc1ccc2nc(SCC(=O)c3ccc(O)cc3O)[nH]c2c1	51*	1	7	4	3738	0
CC(NC(=O)c1ccccc1Cl)C1COc2ccccc2O1 (stereo not drawn)	9	1	-4	10	2979	0
Cc1cc(C)c(CN2CCC(n3nccc3NC(=O)CCOc3ccccc3)CC2)cc1C	-8	-4	-4	0	5611	-2
Cc1ccc(S(=O)(=O)c2nc(-c3ccccc3)oc2NCc2cccnc2)cc1	7	-3	-1	-1	2839	0
O=C(COc1ccc(S(=O)(=O)N2CCOCC2)cc1)Nc1cccc([N+](=O)[O-])c1	3	-2	-1	-1	6176	-1
O=[N+]([O-])c1ccc(N=NNc2ccccc2)cc1	11	-5	78*	-26	2142	0
CN(C)c1oc(-c2ccco2)nc1C#N	16	-4	127*	-9	3345	0
CN(CC(=O)Nc1ccccc1Cl)C(=O)COC(=O)/C=C/c1cccs1	9	0	-6	-4	8083	-2
SMILES	GDH-TPI counter	Anthrax LF inh2	Mtb FBA inh	BoNT-F LC inh	Bead autofluor	BoNT-A LC inh2
CCN1C(=O)C(Cc2nc3ccccc3c(=O)n2-c2ccccc2)c2ccccc21 (stereo not drawn)	-7	-2	-1	4	19070*	?
O=C(Nc1ccccn1)c1ccc(Cl)c([N+](=O)[O-])c1	3	-8	-1	-4	4535	-1
O=C(Nc1ccc(Cn2cccn2)cc1)c1ccc(COc2cccc(Br)c2)cc1	3	0	-1	-6	4642	-1
COc1ccc(-c2oc3cccnc3c2C#CC2(O)CCCCC2)cc1	34*	-5	+	-37	3068	-2
Cn1c(=O)c(NC2CCCCC2)c2c3c(cccc31)C(=O)c1ccccc1-2	-3	23	-5	11	8853	44*
Cc1noc(NS(=O)(=O)c2ccc(NC(=O)COc3ccccc3)cc2)c1C	4	-1	1	2	22340*	3
COc1cc(/C=N/N2C(=O)CSC2=S)ccc1O	38*	-7	-9	-18	4453	1
COc1ccc(NC(=O)CO/N=C(\C)c2cccs2)cc1	6	2	4	3	2427	0
CCOC(=O)c1cc(OC(=O)c2cccc([N+](=O)[O-])c2)n(-c2ccccc2)n1	8	0	2	-3	17208*	?
CCO[C@@H]1OC(C(=O)O)=C[C@H](C2CCCCC2)[C@H]1CCCO	8	-10	1	1	3468	0
CC(C)CCC(C)NC(=O)Cc1ccc(S(=O)(=O)N2CCOCC2)s1 (stereo not drawn)	-4	-4	0	0	5537	1
O=C(OCn1ncc(Cl)c(Cl)c1=O)c1ccccc1Cl	8	-1	-4	-4	16218*	0
Cn1cnnc1SCC(=O)c1ccc(O)c(O)c1	18	-9	-1	6	4300	0
Cc1ccccc1-c1nc(CN2CCC(C(=O)NCCCN3CCOCC3)CC2)c(C)o1	6	-3	-1	-5	26327*	?
COc1ccccc1CNC(=O)C1(C)CCN1Cc1ccc(OC(F)(F)F)cc1 (stereo not drawn)	5	-5	-2	2	3422	0
Cc1ccc(C(=O)Nc2nnc(NC(=S)Nc3ccccc3)s2)cc1	24	-4	-2	10	4508	-1
CCOc1cc(C=O)ccc1O	31	-7	1	0	4083	-1
O=C(O)c1cccc(N2C(=O)c3cccc4cccc(c34)C2=O)c1	19	-6	3	2	3411	0
O=C(Nc1nc2ccccc2n1CCN1CCCCC1)C1CCCCC1	1	-1	0	-12	2139	-1
Nc1nonc1-c1noc(-c2ccccc2)n1	6	0	0	8	20869*	6
Cc1cc(Nc2ccc3c(c2)OCCO3)n2ncnc2n1	10	-1	0	3	22455*	1
CC(C)N(Cc1c(O)ccc2c(=O)c(-c3ccc(Cl)cc3)coc12)C(C)C	6	-18	7	?	4336	-1
CCOC(=O)c1sc(=S)n(C)c1NC(=O)c1ccc(C(C)(C)C)cc1	41*	0	0	?	3160	-1
Cc1noc(/C=C/c2ccccn2)c1[N+](=O)[O-]	36*	-3	-3	?	3917	0
O=C(Nc1nccs1)c1cc2sccc2n1Cc1ccc(F)cc1	22	1	4	-3	16836*	?
COc1ccc(N(CC(O)CN2C(=O)NC(C)(C)C2=O)S(=O)(=O)c2ccc(C)cc2)cc1 (stereo not drawn)	7	3	-1	2	23111*	1
COc1ccc(NC(=O)NCCCN2CCCC2=O)cc1	9	-8	4	-2	4524	0
CN(C(=S)NC(=O)C1(C)CC1(Cl)Cl)c1ccccc1 (stereo not drawn)	-9	1	-6	-4	23191*	0
C=CCn1c(SCC(=O)Nc2ccccc2OC)nnc1-c1ccccn1	4	-1	1	-1	16901*	-1

Screens deposited in PubChem BioAssay by several laboratories.
